# Results taken from the supplement of paper PMC7724964.
# T1: TOM1L1 1-150 VHS (domain begin residue: 1, domain end residue: 150), O75674
# T1 chain: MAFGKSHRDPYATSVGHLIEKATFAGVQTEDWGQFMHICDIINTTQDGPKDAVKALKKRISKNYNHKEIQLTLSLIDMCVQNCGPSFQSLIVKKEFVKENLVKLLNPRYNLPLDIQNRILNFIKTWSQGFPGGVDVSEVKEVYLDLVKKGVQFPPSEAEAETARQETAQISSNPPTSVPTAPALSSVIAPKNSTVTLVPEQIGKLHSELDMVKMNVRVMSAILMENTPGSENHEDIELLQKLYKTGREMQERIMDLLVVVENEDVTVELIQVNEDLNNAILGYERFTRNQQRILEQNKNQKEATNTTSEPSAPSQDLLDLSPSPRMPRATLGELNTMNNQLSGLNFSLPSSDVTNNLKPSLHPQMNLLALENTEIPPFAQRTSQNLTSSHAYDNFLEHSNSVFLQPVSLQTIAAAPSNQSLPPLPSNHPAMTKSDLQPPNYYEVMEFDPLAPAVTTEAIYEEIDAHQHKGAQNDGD
# T2: TSG101 1-145 UEV (domain begin residue: 1, domain end residue: 145), Q99816
# T2 chain: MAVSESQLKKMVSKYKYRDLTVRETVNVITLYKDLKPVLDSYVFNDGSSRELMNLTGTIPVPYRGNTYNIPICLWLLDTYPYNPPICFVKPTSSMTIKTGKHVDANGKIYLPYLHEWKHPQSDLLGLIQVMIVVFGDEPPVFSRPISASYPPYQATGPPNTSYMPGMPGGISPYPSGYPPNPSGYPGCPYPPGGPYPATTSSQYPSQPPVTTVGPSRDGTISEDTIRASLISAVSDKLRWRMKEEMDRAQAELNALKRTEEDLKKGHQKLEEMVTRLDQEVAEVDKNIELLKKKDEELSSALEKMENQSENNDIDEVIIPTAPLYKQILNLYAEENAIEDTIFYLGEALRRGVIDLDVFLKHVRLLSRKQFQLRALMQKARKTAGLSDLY
# T3: TOM1L2 1-153 VHS (domain begin residue: 1, domain end residue: 153), Q6ZVM7
# T3 chain: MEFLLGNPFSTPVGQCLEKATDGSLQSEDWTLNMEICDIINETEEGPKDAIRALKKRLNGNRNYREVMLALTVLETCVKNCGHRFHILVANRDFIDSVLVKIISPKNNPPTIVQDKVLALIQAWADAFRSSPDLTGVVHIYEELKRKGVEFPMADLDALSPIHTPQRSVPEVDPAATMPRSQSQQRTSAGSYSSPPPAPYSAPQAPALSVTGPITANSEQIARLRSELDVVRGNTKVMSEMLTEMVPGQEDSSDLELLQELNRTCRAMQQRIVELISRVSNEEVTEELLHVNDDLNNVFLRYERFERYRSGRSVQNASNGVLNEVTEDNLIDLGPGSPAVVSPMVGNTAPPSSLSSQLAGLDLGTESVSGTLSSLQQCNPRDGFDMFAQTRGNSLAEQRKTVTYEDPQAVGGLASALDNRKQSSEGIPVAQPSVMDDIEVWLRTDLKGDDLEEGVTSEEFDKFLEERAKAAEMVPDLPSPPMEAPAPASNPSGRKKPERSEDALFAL
# T4: TRIM11 268-461 SPRY (domain begin residue: 268, domain end residue: 461), Q96F44
# T4 chain: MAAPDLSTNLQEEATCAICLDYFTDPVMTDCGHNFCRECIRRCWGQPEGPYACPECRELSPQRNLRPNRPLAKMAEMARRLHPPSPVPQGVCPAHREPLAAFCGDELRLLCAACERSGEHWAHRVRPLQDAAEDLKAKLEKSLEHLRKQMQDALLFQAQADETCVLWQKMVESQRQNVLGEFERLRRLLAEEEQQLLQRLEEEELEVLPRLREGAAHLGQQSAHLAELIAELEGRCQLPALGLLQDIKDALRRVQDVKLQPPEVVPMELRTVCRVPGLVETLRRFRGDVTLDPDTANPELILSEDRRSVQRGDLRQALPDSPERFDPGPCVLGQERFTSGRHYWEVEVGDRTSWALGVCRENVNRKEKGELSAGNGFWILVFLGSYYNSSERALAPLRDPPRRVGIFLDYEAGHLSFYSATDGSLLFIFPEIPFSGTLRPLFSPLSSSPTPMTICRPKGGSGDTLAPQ
# Legend:
# Test in all cases: phage ELISA signal ratio (GST-PRM binding over GST background); higher = stronger binding of peptide-phage to the PRM
# [1] = molecular target: T1, TOM1L1 1-150 VHS (domain begin residue: …
# Method in brief: (§1)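 An M13 phage library with randomized hexadecapeptides on the gene-8 major coat protein, each peptide lacking cysteine and flanked by glycine, was selected for five rounds against human peptide recognition domains fused to the C-terminus of glutathione S-transferase (GST) and expressed in 96-well plates. Approximately 48 clones from rounds 4 and 5 went to phage ELISA. The reported value is the ELISA signal on the GST-domain fusion over the signal on GST alone, and positive clones were sequenced.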
# [2] = molecular target: T2, TSG101 1-145 UEV (domain begin residue: …
# Method in brief: as §1
# [3] = molecular target: TRIM7 324-511 SPRY (domain begin residue: 324, domain end residue: 511), Q9C029
# Method in brief: as §1
# [4] = molecular target: TRIM25 439-630 SPRY (domain begin residue: 439, domain end residue: 630), Q14258
# Method in brief: as §1
# [5] = molecular target: T3, TOM1L2 1-153 VHS (domain begin residue: …
# Method in brief: as §1
# [6] = molecular target: TOM1 1-153 VHS (domain begin residue: 1, domain end residue: 153), O60784
# Method in brief: as §1
# [7] = molecular target: TRIM21 268-465 SPRY (domain begin residue: 268, domain end residue: 465), P19474
# Method in brief: as §1
# [8] = molecular target: T4, TRIM11 268-461 SPRY (domain begin …
# Method in brief: as §1
# TRIM25 439-630 SPRY (domain begin residue: 439, domain end residue: 630), Q14258, sequence (Q14258 whole entry): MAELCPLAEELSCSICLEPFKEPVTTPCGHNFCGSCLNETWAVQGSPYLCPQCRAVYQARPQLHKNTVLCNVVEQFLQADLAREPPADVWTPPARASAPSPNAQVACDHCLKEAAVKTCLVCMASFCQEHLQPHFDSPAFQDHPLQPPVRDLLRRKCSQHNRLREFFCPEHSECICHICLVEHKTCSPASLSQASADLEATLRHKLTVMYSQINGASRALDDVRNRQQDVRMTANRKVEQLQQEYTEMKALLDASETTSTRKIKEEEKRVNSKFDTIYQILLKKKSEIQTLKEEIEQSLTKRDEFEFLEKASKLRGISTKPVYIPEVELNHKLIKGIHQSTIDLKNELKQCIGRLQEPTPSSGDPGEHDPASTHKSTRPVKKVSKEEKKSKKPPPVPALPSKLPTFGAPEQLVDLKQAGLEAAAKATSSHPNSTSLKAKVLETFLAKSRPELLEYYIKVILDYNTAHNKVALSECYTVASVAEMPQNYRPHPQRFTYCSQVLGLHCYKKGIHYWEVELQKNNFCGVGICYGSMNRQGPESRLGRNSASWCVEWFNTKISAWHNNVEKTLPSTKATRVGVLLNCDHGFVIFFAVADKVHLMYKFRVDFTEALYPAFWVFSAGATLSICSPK
# TOM1 1-153 VHS (domain begin residue: 1, domain end residue: 153), O60784, sequence (O60784 whole entry): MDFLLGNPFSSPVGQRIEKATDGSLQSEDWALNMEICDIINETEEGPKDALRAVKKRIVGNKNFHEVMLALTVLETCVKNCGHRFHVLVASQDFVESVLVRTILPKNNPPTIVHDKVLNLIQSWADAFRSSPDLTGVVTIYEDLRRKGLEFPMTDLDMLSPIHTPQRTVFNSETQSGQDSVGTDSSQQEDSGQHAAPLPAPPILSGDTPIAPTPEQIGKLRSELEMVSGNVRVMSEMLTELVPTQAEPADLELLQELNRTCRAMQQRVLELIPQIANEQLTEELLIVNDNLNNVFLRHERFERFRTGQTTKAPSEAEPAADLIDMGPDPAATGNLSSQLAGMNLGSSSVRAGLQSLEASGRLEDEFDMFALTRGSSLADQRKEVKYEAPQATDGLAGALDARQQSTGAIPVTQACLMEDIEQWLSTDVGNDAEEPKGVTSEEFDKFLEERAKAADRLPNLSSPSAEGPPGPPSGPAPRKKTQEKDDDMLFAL
# TRIM21 268-465 SPRY (domain begin residue: 268, domain end residue: 465), P19474, sequence (P19474 whole entry): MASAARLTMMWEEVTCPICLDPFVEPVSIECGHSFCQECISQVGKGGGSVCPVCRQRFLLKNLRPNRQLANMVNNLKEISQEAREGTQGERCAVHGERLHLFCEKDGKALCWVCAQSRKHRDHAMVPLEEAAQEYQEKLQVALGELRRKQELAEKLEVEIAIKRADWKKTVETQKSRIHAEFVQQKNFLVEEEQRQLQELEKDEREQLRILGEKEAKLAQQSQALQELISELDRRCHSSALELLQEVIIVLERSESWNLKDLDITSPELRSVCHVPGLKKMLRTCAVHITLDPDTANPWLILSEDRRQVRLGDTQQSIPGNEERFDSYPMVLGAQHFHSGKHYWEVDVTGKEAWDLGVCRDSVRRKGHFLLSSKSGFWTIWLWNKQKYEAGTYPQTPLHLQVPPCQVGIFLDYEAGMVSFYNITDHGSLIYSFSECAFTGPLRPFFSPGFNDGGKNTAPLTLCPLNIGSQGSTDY
binder,measurement,setting,value
NNNWWMQWHVEEHEME,phage ELISA signal ratio,[1],4.26
FPYNPHWDMLQQETTV,phage ELISA signal ratio,[2],3.09
GLVYYDVPFDFGVIDW,phage ELISA signal ratio,[3],13.2
VVGDGMAFERWFQDFE,phage ELISA signal ratio,[4],14.5
TVFWDGMYDWPVEMDI,phage ELISA signal ratio,[4],21
DMLDWSWTEEVELWFQ,phage ELISA signal ratio,[1],24.5
FVDWDIPSWWFQQVTS,phage ELISA signal ratio,[1],15.1
QTPLEAFWEAYDSISW,phage ELISA signal ratio,[5],23.1
QHDWAPSYLWWDEWTM,phage ELISA signal ratio,[1],20.5
LERKIAWAQQLWKYFV,phage ELISA signal ratio,[3],6.97
EWWLSYDPHWVETISA,phage ELISA signal ratio,[6],5.42
FEDGWMYQDFLKAPET,phage ELISA signal ratio,[7],14.1
same,phage ELISA signal ratio,[4],9.36
QVWWEAYEKRLHVETE,phage ELISA signal ratio,[6],8.09
MPDGWWDQYSWEHIAE,phage ELISA signal ratio,[4],15.7
WYEDGWWTPHRMEQTR,phage ELISA signal ratio,[8],30
GFFQFQALPEWIVYMN,phage ELISA signal ratio,[8],12.6
PWWLEYEMPITRESPV,phage ELISA signal ratio,[6],4.45
MDWYDMYGTTWDMIPG,phage ELISA signal ratio,[4],10.7
WDDGFMEYGALPHEQM,phage ELISA signal ratio,[4],12.3
VSEGQWRPSYLWWTDD,phage ELISA signal ratio,[1],4.64
LPPHWFDEMYSITAMY,phage ELISA signal ratio,[5],7.51
TGNVFQFMDPPQWLTH,phage ELISA signal ratio,[8],29.9
HRFVYMEQLPSWLFAV,phage ELISA signal ratio,[8],23
LEWTWYDTWTWPEESQ,phage ELISA signal ratio,[1],22
YQMSWMPSEIWWLNYV,phage ELISA signal ratio,[1],9.38
NSWWLDYEERATLHGD,phage ELISA signal ratio,[6],9.5
DRKLSQQELALWAYII,phage ELISA signal ratio,[5],27.7
ADGWGWYENWVWPASM,phage ELISA signal ratio,[1],4.28
